# For some assays here: Measured potencies and affinities stand elsewhere.
# Legend:
# Set-up in all cases: scale not given: direction of the effect not stated beside the values
# [1] = target: Protein translocase subunit SecA (Escherichia coli (strain K12)) (UniProt P10408); assay: Assay to Identify E. coli SecA ATPase Inhibitors; assay type: functional; settings: 30 µM
# [2] = target: T1, Ubiquitin-activating enzyme e1, putative (Leishmania donovani (strain BPK282A1)) (UniProt E9BSI1); assay: Leishmania donovani Ubiquitin Activating Enzyme (LdE1); assay type: functional; settings: 30 µM
# T1 sequence (whole entry): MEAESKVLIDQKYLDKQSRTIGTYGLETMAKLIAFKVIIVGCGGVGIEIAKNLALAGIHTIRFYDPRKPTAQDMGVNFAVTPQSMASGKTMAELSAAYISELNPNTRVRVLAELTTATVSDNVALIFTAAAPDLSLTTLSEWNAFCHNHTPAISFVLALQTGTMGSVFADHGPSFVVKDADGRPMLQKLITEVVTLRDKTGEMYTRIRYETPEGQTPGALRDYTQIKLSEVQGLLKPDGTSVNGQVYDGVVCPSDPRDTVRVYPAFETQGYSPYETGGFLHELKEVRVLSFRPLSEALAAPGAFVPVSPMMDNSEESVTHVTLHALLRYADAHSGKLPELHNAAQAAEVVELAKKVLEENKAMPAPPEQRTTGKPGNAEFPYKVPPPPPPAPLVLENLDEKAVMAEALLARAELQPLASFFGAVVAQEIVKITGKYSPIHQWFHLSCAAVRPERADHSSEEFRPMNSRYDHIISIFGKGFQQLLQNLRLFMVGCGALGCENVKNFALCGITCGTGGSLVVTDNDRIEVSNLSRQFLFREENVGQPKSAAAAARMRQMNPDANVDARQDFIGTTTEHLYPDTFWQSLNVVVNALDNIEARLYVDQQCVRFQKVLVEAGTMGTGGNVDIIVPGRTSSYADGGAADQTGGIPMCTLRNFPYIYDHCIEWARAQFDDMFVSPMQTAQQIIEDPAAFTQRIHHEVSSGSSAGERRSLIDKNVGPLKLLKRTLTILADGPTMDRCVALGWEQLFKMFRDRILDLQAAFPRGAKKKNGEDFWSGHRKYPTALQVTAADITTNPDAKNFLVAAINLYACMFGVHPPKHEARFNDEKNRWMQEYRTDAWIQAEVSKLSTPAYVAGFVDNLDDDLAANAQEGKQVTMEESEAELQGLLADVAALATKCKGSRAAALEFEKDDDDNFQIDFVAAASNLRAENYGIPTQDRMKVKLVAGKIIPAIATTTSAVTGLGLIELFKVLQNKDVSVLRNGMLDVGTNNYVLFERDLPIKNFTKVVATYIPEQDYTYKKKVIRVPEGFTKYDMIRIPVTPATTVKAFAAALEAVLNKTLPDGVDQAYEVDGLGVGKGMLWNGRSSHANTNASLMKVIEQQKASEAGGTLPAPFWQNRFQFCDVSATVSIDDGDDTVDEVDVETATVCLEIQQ
# [3] = target: AMP-activated protein kinase, AMPK (Homo sapiens) (UniProt P54646+O43741+P54619+Q9UGJ0+Q9Y478+Q13131+Q9UGI9); assay: AMP-dependent Kinase enzyme assay. An in vitro enzyme assay that detects ADP turnover that is directly proportional to AMPK activity. This uses naive AMPK that is activated during the assay with MK-8722; assay type: functional; settings: 30 µM
# [4] = target: Sialic acid-binding Ig-like lectin 9 (Homo sapiens) (UniProt Q9Y336); assay: Hs-Siglec9 ALPHAscreen SOP 20170721; settings: 10 µM
# Sequence of Sialic acid-binding Ig-like lectin 9 (Homo sapiens) (Q9Y336 whole entry): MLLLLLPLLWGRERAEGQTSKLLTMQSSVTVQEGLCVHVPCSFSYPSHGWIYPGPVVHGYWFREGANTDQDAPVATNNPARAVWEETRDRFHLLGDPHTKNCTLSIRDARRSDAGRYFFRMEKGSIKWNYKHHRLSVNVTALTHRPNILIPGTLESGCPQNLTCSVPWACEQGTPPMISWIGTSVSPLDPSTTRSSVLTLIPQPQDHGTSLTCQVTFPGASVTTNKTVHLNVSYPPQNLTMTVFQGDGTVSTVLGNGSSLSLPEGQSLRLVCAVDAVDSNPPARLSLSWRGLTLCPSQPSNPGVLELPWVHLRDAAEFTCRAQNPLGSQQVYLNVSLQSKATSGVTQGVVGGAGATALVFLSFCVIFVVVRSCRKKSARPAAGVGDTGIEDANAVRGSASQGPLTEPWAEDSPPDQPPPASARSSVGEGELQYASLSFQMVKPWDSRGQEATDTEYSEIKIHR
# Trypanosoma cruzi = assay: Trypanosoma cruzi phosphomannomutase and mannose-1-phosphate guanylyltransferase assay; assay type: functional; settings: 10 µM
# [5] = target: T2, Arginase-2, mitochondrial (Homo sapiens) (UniProt P78540); assay: in vitro enzyme assay to detect the production of urea directly proportional to the activity of Arginase II; assay type: functional; settings: 33.3 µM; also: in the data most compounds retested in dose-response had high values
# T2 sequence (whole entry): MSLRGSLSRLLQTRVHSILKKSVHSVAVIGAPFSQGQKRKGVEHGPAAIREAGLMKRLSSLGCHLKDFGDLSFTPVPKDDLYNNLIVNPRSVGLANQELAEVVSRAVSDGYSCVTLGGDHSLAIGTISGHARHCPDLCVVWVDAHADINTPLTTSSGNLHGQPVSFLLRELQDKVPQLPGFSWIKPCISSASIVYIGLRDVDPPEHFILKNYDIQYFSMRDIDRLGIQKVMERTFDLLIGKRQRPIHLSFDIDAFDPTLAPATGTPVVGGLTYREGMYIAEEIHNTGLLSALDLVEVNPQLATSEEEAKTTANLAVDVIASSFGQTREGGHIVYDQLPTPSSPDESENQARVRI
# [6] = target: T3, Proteasome subunit beta (Trypanosoma cruzi) (UniProt O96673); assay: Trypanosoma cruzi proteasome chymotrypsin-like activity (TcProtChymo) assay.; also: in the data most compounds retested in dose-response had high values; assay type: functional; settings: 9.37 µM
# T3 sequence (whole entry): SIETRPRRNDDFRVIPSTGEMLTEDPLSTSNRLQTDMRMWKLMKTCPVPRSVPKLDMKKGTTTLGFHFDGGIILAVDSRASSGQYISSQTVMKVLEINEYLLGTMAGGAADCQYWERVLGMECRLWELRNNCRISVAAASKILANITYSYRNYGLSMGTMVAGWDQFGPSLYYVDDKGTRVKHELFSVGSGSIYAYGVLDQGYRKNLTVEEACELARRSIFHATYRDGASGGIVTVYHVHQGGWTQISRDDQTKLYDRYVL
# Homo sapiens = organism: Homo sapiens; assay: To identify inhibition of the IFN signalling (Jak-Stat) pathway via expression of an eGFP reporter gene under the control of an IFN-stimulated response element (ISRE) containing MxA promoter.; assay type: functional; settings: 30 µM
# [7] = target: T4, Tyrosyl-tRNA synthetase, putative (Trypanosoma cruzi (strain CL Brener)) (UniProt Q4DSP6); assay: Trypanosoma cruzi tyrosyl tRNA synthetase (TcYRS) _High Tyrosine SOP; assay type: functional; settings: 30 µM; also: in the data most compounds retested in dose-response had high values
# T4 sequence (whole entry): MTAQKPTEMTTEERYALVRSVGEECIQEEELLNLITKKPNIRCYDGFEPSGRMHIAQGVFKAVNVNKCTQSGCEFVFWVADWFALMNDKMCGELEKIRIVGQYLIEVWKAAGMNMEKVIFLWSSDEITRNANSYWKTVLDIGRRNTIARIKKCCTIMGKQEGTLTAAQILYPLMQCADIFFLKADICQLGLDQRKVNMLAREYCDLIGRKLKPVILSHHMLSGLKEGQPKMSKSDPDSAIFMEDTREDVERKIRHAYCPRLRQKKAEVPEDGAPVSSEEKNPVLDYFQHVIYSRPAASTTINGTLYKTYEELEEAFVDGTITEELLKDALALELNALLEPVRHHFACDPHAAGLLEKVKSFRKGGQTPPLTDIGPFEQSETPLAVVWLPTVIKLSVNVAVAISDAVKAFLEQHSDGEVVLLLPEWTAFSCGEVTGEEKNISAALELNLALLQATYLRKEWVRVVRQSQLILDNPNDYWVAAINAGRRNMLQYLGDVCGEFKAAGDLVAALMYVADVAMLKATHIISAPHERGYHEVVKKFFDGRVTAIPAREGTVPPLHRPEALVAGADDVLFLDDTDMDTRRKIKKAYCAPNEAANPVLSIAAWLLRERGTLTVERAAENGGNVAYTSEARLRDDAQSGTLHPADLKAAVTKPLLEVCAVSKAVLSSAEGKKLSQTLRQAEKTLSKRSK
# [8] = target: T4, Tyrosyl-tRNA synthetase, putative (Trypanosoma cruzi (strain CL Brener)); assay: Trypanosoma cruzi tyrosyl tRNA synthetase (TcYRS) SOP; assay type: functional; settings: 30 µM
# [9] = target: Chromo domain-containing protein 1 (Saccharomyces cerevisiae (strain ATCC 204508 / S288c) (Baker's yeast)) (UniProt P32657); assay: ScCHD-1 Enzyme Inhibition Assay; assay type: functional; settings: 30 µM; also: in the data most compounds retested in dose-response had high values
# Sequence of Chromo domain-containing protein 1 (Saccharomyces cerevisiae (strain ATCC 204508 / S288c) (Baker's yeast)) (P32657 whole entry, the tested form may be a part): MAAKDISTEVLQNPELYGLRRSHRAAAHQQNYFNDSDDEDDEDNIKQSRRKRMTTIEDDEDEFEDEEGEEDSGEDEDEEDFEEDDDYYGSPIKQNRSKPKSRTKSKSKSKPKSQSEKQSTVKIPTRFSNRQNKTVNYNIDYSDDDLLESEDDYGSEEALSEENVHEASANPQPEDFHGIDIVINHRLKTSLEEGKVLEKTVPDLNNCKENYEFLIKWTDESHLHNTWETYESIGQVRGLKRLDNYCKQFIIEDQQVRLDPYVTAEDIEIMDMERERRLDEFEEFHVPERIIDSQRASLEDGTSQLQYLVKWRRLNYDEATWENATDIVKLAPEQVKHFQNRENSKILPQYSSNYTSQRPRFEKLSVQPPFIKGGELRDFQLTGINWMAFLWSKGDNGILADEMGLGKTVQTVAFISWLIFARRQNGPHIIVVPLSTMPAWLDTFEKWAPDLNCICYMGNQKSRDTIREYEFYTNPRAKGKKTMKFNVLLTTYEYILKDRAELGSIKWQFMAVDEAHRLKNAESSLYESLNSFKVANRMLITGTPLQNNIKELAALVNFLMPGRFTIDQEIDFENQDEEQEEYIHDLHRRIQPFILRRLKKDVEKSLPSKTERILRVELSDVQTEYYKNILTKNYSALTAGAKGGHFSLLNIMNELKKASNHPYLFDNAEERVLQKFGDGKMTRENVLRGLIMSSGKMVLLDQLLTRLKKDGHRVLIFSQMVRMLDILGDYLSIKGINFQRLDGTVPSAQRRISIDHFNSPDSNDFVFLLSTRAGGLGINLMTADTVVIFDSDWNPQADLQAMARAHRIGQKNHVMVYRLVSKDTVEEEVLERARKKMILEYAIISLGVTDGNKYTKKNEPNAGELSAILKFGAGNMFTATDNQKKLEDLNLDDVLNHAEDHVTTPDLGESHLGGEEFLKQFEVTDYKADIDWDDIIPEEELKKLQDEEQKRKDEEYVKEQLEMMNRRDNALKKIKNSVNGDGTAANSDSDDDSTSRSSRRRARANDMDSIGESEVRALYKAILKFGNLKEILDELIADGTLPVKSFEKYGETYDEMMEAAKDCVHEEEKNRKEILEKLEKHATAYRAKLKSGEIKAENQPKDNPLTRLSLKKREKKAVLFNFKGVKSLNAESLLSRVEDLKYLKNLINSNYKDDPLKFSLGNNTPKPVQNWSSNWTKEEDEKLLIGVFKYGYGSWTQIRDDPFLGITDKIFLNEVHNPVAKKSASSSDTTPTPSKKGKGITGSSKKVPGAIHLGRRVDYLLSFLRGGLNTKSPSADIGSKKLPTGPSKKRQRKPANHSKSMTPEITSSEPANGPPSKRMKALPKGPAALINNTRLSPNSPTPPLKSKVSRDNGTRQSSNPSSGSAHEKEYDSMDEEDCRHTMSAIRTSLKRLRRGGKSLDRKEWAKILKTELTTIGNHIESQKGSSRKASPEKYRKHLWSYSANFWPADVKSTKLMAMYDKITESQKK
# Sequence of Protein translocase subunit SecA (Escherichia coli (strain K12)) (P10408 whole entry): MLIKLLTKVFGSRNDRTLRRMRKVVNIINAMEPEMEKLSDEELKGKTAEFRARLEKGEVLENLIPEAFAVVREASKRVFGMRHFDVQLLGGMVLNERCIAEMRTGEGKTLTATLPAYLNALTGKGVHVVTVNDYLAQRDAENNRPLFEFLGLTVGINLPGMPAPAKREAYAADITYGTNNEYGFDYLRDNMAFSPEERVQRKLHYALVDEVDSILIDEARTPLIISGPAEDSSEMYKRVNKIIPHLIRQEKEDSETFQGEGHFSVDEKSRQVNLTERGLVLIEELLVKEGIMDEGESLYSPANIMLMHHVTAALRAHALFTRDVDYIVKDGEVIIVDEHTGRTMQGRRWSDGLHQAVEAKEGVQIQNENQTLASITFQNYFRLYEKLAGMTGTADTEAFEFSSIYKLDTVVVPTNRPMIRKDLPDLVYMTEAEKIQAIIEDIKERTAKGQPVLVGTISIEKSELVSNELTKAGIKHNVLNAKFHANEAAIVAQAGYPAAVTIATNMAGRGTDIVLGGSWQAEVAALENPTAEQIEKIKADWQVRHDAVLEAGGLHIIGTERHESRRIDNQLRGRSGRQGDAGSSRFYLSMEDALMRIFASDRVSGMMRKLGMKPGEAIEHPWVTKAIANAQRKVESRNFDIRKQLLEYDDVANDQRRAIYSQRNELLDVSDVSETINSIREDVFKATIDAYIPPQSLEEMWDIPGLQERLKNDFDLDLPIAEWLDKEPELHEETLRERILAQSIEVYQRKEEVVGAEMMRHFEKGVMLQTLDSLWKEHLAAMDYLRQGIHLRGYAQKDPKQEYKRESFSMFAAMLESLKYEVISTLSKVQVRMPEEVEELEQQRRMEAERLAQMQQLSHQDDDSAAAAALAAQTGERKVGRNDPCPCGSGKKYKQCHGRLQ
SMILES,Percent Effect [1] [%],Percent Effect [2] [%],Percent Effect [3] [%],Percent Effect [4] [%],Percent Effect (Trypanosoma cruzi) [%],Percent Effect [5] [%],Percent Effect [6] [%],Percent Effect (Homo sapiens) [%],Percent Effect [7] [%],Percent Effect [8] [%],Percent Effect [9] [%]
CCn1c(C(=O)N2CCN(C(=O)NC(C)C)CC2)cc2ccccc21,-9.42,2.6,5.86,-4.68,-3.37,0.356,6.93,14.7,0,0,-7.12
CCc1nnc2n1CCN(C(=O)c1ccc3[nH]cnc3c1)C2,-7.1,12.5,-11.5,41.5,6.9,3.97,10.2,0.294,3.16,15.4,-13.2
CC(C)COC(C)C(=O)N1CCN(S(C)(=O)=O)CC1 (configuration not stated),-3.12,8.22,-1.38,2.29,3.53,1.36,8.34,-1.94,4.3,20,-4.42
O=C1CC(c2ccncc2)c2c(c(C(=O)O)cn2-c2ccc(F)cc2)N1 (configuration not stated),-3.81,12,-34.9,-1.44,-3.14,-3.35,13.7,4.82,8.47,15.4,-5.97
CCC(=O)N1CCc2[nH]cnc2C12CCN(C(=O)CCS(C)(=O)=O)CC2,1.36,6.94,-9.27,3.42,4.37,23.4,19.1,22.1,5.26,7.69,-2.55
Cn1c2c(ccc1=O)CC(NS(C)(=O)=O)CC2 (configuration not stated),-7.68,5.33,5.05,-7.17,-1.97,-0.233,-1.15,20.7,2.13,-3.85,-1.57
Cc1cc(-c2cnc(N3CCCC(C)C3)nc2-c2cccnc2C)on1 (configuration not stated),-7.33,1.35,6.26,-5.16,-5.93,-5.34,8.74,59.4,-8.6,-3.9,-22.2
CC[C@@]1(O)CCN(C(=O)c2ccc(SC)cc2)C[C@H]1O,-4.3,4.17,0.43,1.71,6.9,-0.442,10.9,3.45,4.21,5.13,-3.41
O=C(Cc1ccc2c(c1)OCO2)N1CCCN(c2ccccc2)CC1,-6.04,13.7,3.46,5.03,0.992,-2,4.54,10.8,3.12,11.1,-0.294
c1ccc(-c2cc(CN3CCC(c4ccn[nH]4)CC3)on2)cc1,-3.15,-2.7,-3.14,8.25,-1.54,-0.952,17.2,42.5,0.529,7.32,-3.02
O=C(NC1CCCC1)NC1CCC(C(=O)N2CCSCC2)CC1 (configuration not stated),-4.05,2.6,5.55,0.598,-5.61,-2.76,3.33,23.7,2.15,-1.24,-0.623
O=C(c1ccc2c(c1)CCCC2)N1CCOCC1c1ncon1 (configuration not stated),-2.2,5.41,-9.67,7.55,2.17,-5.61,9.37,5.93,3.45,13.6,-8.29
Cc1cc(S(=O)(=O)NCc2cccc(C(=O)N3CCCC3)c2)c(C)s1,-4.9,13,-3.16,-6.78,4.21,-1.9,10.1,15.2,5.71,21.2,-17.7
O=C(Nc1cc(C(F)(F)F)c[nH]c1=O)N1CCCSCC1,-5.05,7.79,1.88,4.65,-3.37,2.85,6.08,20.5,6.8,12.2,-1.96
Cn1ncc2c(=O)[nH]c(CN3CCCC3c3cccs3)nc21 (configuration not stated),-2.36,20.2,-1.76,-3.9,-5.38,1.14,5.32,15.9,7.39,11.4,-5.13
Cc1cc2nc(SCC(=O)N3CCOCC3)n(CC(C)C)c(=O)c2[nH]1,2.16,13.2,2.03,-4.31,-4.77,11.8,18.3,-10.6,-1.06,10.4,-2.79
COC[C@@]12CCO[C@@H]1CCN(Cc1ccccc1F)C2,-2.12,11,-5.09,8.1,5.75,-2.79,10.5,3.87,4.17,8.64,-4.87
c1ccc(-c2ccc3nc(C4CCN(CC5CC5)CC4)nn3c2)cc1,4.34,-5.48,2.06,4.55,0.992,3.99,6.08,-16.5,4.17,3.7,0.798
COCCCNC(=O)NCc1ccc(C)cc1,-4.5,6.33,-3.62,-1.57,-0.308,-4.52,13.2,1.42,5.21,17.7,-28.6
CCc1ccc(CNC(=O)N2CCN(Cc3cc(C)no3)CC2)s1,-3.56,15.8,7.06,-6.42,-9.24,-1.08,17.2,13.6,2.46,6.17,-7.04
CN(C)C(=O)N1CCN(CCn2nc3ccccn3c2=O)CC1,0.243,7.89,0.915,-3.62,-6.13,0,20.8,3.27,6.38,5.2,-5.93
CC(C)C(=O)NCC(=O)N(C)C1CCCN(C2Cc3ccccc3C2)C1 (configuration not stated),0.272,8.11,-4.7,3.43,-3.48,0.476,14.3,11.7,-1.59,-26.8,-2.54
